KKLEB cytotox = counter-screen for CF NF-kB inhibitors: cytotoxicity; activity change (cytotoxicity), % at 5 µM; AID 602141; KKLEB CF airway cells viability, ATPlite luminescence, overnight; stronger effect = lower value; cells stimulated with P. aeruginosa culture filtrate; 360,000 tested, 0.36% active;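 active means corrected activity change at or below -50% at 5 µM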
HIF-2a block = inhibitors of HIF-2a; 786-0 RCC cells HIF-2a reporter, luciferase luminescence, overnight; inhibition, % at 18.8 µM; 360,000 tested, 0.72% active; AID 624352;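 active means inhibition of the luminescence signal of 40% or more relative to plate controls, in a single-dose primary screen at 18.75 µM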
Shn3 3UTR inh = reduces Shn3 3'UTR luciferase signal in osteoblasts. 360,000 tested, 0.52% active. inhibition, % at 12.5 µM. Clone20 osteoblast Shn3 3'UTR firefly luciferase, 24 h;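 active means mean inhibition of at least 75% with every replicate also reaching 75%; inconclusive means mean inhibition at least 75% but some replicate below; inactive means mean inhibition below 75%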
Peg3 promoter = reduces Peg3 promoter-driven luciferase expression in HeLa. 360,000 tested, 1.7% active. HeLa PEG-Prom luciferase reporter, luminescence, overnight. inhibition, % at 20 µM. AID 588405;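 active means inhibition of at least 50% at 20 µM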
TRPM1 prom inh = reduces MITF-dependent TRPM1 promoter luciferase signal | SK-MEL-5 TRPM1 promoter luciferase, 24 h | 330,000 tested, 0.83% active | inhibition, % at 12.5 µM | AID 488899;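 active means mean inhibition across replicates of 60% or more, whatever share of single replicates reaches that level; inconclusive means some that reach 60%, reason not given; inactive means mean inhibition across replicates below 60%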
CF NFkB block = cystic fibrosis NF-kB activation inhibition; AID 588850; 360,000 tested, 0.86% active; inhibition, % at 5 µM; KKLEB NF-kB-GFP reporter, PAF-induced, GFP fluorescence overnight;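 active means at least 50% inhibition at 5 µM, scaled per plate between neutral and stimulator controls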;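 further: PAF is a Pseudomonas aeruginosa culture filtrate used as stimulus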
Hits are given with their value. This is a sample that favours compounds with a hit; in the whole collection about 2.8% have one here.

For O=C(NCc1ccccn1)c1ccc(OC2CCN(Cc3cccs3)CC2)cc1 the results were KKLEB cytotox inactive, HIF-2a block inactive, Shn3 3UTR inh inactive, Peg3 promoter inactive, TRPM1 prom inh inactive and CF NFkB block inactive.
Oc1ccc(Nc2nc3ccccc3nc2Nc2ccc(O)cc2)cc1 was read as KKLEB cytotox inactive, HIF-2a block 75.0, Shn3 3UTR inh inactive, Peg3 promoter 96.4, TRPM1 prom inh 65.8 and CF NFkB block inactive.
For O=C(CNC(=O)c1ccccc1)N/N=C/c1ccc([N+](=O)[O-])s1 the results were KKLEB cytotox inactive, HIF-2a block inactive, Shn3 3UTR inh inactive, Peg3 promoter inactive, TRPM1 prom inh 62.7 and CF NFkB block inactive.
`CC1(C)CC(NC(=O)c2ccc(Cl)c(S(=O)(=O)N(Cc3ccccc3)c3ccccc3)c2)CC(C)(C)N1` gave KKLEB cytotox inactive, HIF-2a block inactive, Shn3 3UTR inh inactive, Peg3 promoter 107, TRPM1 prom inh 92 and CF NFkB block inactive.
Screening O=C(NNC(=O)c1nn(-c2ccc(F)cc2)ccc1=O)c1ccccc1Cl returned KKLEB cytotox inactive, HIF-2a block inactive, Peg3 promoter inactive, TRPM1 prom inh inactive and CF NFkB block inactive.
For Cc1ccc(-c2ccc(/C=N\NC(=O)c3cc4c(ccc5ccccc54)o3)o2)cc1[N+](=O)[O-] the results were KKLEB cytotox inactive, HIF-2a block inactive, Shn3 3UTR inh inactive, Peg3 promoter 90.8, TRPM1 prom inh inactive and CF NFkB block inactive.
Screening O=C(CCl)N1CCN(S(=O)(=O)c2ccc3ccccc3c2)CC1 returned KKLEB cytotox inactive, HIF-2a block inactive, Shn3 3UTR inh inactive, Peg3 promoter 110, TRPM1 prom inh inactive and CF NFkB block inactive.
Cc1cccc(CNC(=O)CC2C(=O)NCCN2C2CCCC2)c1 (configuration not stated) was read as KKLEB cytotox inactive, HIF-2a block inactive, Shn3 3UTR inh inactive, Peg3 promoter inactive, TRPM1 prom inh inactive and CF NFkB block inactive.
NC(=O)C1CCN(C2=C(NS(=O)(=O)c3ccc(Br)cc3)C(=O)c3ccccc3C2=O)CC1 was read as KKLEB cytotox inactive, HIF-2a block inactive, Shn3 3UTR inh inactive, Peg3 promoter inactive, TRPM1 prom inh 67.6 and CF NFkB block inactive.
For CCCCNCC(O)(c1ccc(Cl)cc1)c1ccc(Cl)cc1 the results were KKLEB cytotox inactive, HIF-2a block inactive, Shn3 3UTR inh inactive, Peg3 promoter 63, TRPM1 prom inh inactive and CF NFkB block inactive.
`CC1CCCN(S(=O)(=O)c2ccc(C(=O)Nc3nnc(C4CC4)o3)cc2)C1` (configuration not stated) gave KKLEB cytotox inactive, HIF-2a block inactive, Shn3 3UTR inh inactive, Peg3 promoter inactive, TRPM1 prom inh inactive and CF NFkB block inactive.
Screening O=C1NC(=NCc2ccccc2)S/C1=C/c1ccc(O)cc1 returned KKLEB cytotox inactive, HIF-2a block inactive, Shn3 3UTR inh inactive, Peg3 promoter inactive, TRPM1 prom inh inactive and CF NFkB block 53.
For CCOC(=O)C1CCN(C(=O)c2cccc(S(=O)(=O)N3CCCc4ccccc43)c2)CC1 the results were KKLEB cytotox inactive, HIF-2a block inactive, Shn3 3UTR inh inactive, Peg3 promoter inactive, TRPM1 prom inh inactive and CF NFkB block inactive.
`CCn1c(C)nc2cc(C(=O)N/N=C/c3cccc(O)c3O)ccc21` gave KKLEB cytotox inactive, HIF-2a block inactive, Shn3 3UTR inh 91, Peg3 promoter inactive, TRPM1 prom inh inactive and CF NFkB block inactive.
Screening O=C1/C(=C/c2ccccn2)SC(=S)N1N1CCOCC1 returned KKLEB cytotox inactive, HIF-2a block inactive, Shn3 3UTR inh inactive, Peg3 promoter inactive, TRPM1 prom inh inactive and CF NFkB block inactive.
For COc1cc([N+](=O)[O-])ccc1NC(=O)NNC(=O)c1sccc1C the results were KKLEB cytotox inactive, HIF-2a block inactive, Shn3 3UTR inh inactive, Peg3 promoter inactive, TRPM1 prom inh inactive and CF NFkB block inactive.
For COc1ccc2cc(C)c3nnc(SCC(=O)Nc4nc(-c5ccccc5)cs4)n3c2c1 the results were KKLEB cytotox -52.2, HIF-2a block inactive, Shn3 3UTR inh inactive, Peg3 promoter inactive, TRPM1 prom inh inactive and CF NFkB block inactive.
Screening CC(C)[C@H](NC(=O)c1ccc([N+](=O)[O-])cc1Cl)C(=O)N1CCN(C/C=C/c2ccccc2)CC1 returned KKLEB cytotox inactive, HIF-2a block inactive, Shn3 3UTR inh inactive, Peg3 promoter inactive, TRPM1 prom inh inactive and CF NFkB block inactive.
For CC(=O)Nc1ccc(-c2ccnc3c2CC(C(=O)Nc2cccc(Oc4ccccc4)c2)O3)cc1 (configuration not stated) the results were KKLEB cytotox inactive, HIF-2a block inactive, Shn3 3UTR inh inactive, Peg3 promoter inactive and CF NFkB block inactive.
CCOc1ccccc1N(CC(=O)N1CCN(Cc2ccccc2)CC1)S(=O)(=O)c1ccccc1 was read as KKLEB cytotox inactive, HIF-2a block inactive, Shn3 3UTR inh inactive, Peg3 promoter inactive and CF NFkB block inactive.
Screening Cc1ccc(C(CNS(=O)(=O)c2ccc(Br)cc2)N2CCN(C)CC2)cc1 (configuration not stated) returned KKLEB cytotox inactive, HIF-2a block inactive, Shn3 3UTR inh inactive, Peg3 promoter inactive, TRPM1 prom inh 80 and CF NFkB block inactive.
Screening C[C@@H](C(=O)CC(=O)OC(C)(C)C)[C@@H](O)c1c(F)cccc1Cl returned KKLEB cytotox inactive, HIF-2a block inactive, Shn3 3UTR inh inactive, Peg3 promoter inactive, TRPM1 prom inh inactive and CF NFkB block inactive.
`O=C(CNC(=S)N(Cc1ccccc1)Cc1ccccc1F)NCc1ccc(Cl)cc1` gave KKLEB cytotox inactive, HIF-2a block inactive, Shn3 3UTR inh inactive, Peg3 promoter 52.1, TRPM1 prom inh inactive and CF NFkB block inactive.
`CCN(CC)c1ccc(/C=N/NC(=O)c2cccc(S(=O)(=O)Nc3ccccc3OC)c2)c(O)c1` gave KKLEB cytotox inactive, HIF-2a block inactive, Shn3 3UTR inh inactive, Peg3 promoter inactive, TRPM1 prom inh 71.8 and CF NFkB block inactive.
`COc1ccc(CCNC(=O)c2ccc3c(c2)N(Cc2ccccc2)CCS3)cc1OC` gave KKLEB cytotox inactive, HIF-2a block inactive, Shn3 3UTR inh inactive, Peg3 promoter 55, TRPM1 prom inh inactive and CF NFkB block inactive.
`COc1cc2nc(N3CCNCC3)nc(N)c2cc1OC` gave KKLEB cytotox inactive, HIF-2a block inactive, Shn3 3UTR inh inactive, Peg3 promoter 74, TRPM1 prom inh inactive and CF NFkB block inactive.
For CC(=O)NC(c1cccc(F)c1)c1nc(-c2cccc(C(C)C)c2)cs1 (configuration not stated) the results were KKLEB cytotox inactive, HIF-2a block inactive, Shn3 3UTR inh inactive, Peg3 promoter inactive and CF NFkB block inactive.
Nc1c(S(=O)(=O)c2cccs2)c2nc3ccccc3nc2n1/N=C/c1cccc(O)c1 was read as KKLEB cytotox inactive, HIF-2a block 40, Shn3 3UTR inh inactive, Peg3 promoter 92, TRPM1 prom inh inactive and CF NFkB block inactive.
Screening Cc1ccc(-c2csc(/C(C#N)=C/Nc3ccc4c(c3)OCCO4)n2)cc1 returned KKLEB cytotox -66, HIF-2a block inactive, Shn3 3UTR inh inactive, Peg3 promoter inactive, TRPM1 prom inh inactive and CF NFkB block 68.
`CCOc1cccc(/C=N/NC(=O)c2cc(C3CC3)[nH]n2)c1O` gave KKLEB cytotox inactive, HIF-2a block inactive, Shn3 3UTR inh 94.5, Peg3 promoter inactive, TRPM1 prom inh 61.4 and CF NFkB block inactive.
